# PTPN22 act = increases human PTPN22 phosphatase activity. Q9Y2R2. recombinant LYP, DiFMUP fluorescence; 0 = plate median, 100 = signal doubled. activation, % at 2 µM. actives 0.11% (n = 96,000). AID 697;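 active = activation at 2 µM above a set limit, the mean plus 5 SD, cut at about 37% in these data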
# LYP inh 2 = LYP (human) phosphatase inhibition; Q9Y2R2; recombinant LYP catalytic domain, DiFMUP fluorescence; inhibition, % at 2 µM; actives 0.21% (n = 96,000); AID 640;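 active = inhibition at 2 µM at or above a set limit, the screen mean plus 3 SD, cut at about 24% in these data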;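 note: 0% = DMSO with enzyme and 100% = enzyme fully blocked by orthovanadate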
# FAK blocker = inhibitors of human focal adhesion kinase; Q05397; biochemical FAK kinase activity assay; inhibition, %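 (tested at 7 µM)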; actives 0.84% (n = 97,000); in the data active = inhibition above about 19%;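 note: 0% = DMSO and 100% = reference compound high control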
# ERb SRC1 inh = ER-beta (human) coactivator binding inhibition; Q92731; TR-FRET ER-beta LBD / SRC1-Cy5 peptide binding; receptor agonist-loaded with 1 µM estradiol; inhibition, % at 25.6 µM; actives 1.3% (n = 86,000); AID 633;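 active = compounds whose percent inhibition of the receptor-coactivator binding signal exceeds about 50% in the single-dose screen, limit read from the data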;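 note: 0% = receptor plus peptide wells without compound and 100% = peptide-only wells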
# ERa coact pot = enhances coactivator binding to human estrogen receptor alpha | P03372 | TR-FRET ERalpha-LBD/SRC-Cy5 coactivator binding, 2 h; 100 = basal binding, no effect | coactivator binding (% of control), % at 25.6 µM | actives 1.3% (n = 86,000) | AID 639; in the data active = activity above about 200%;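 note: binding measured in presence of low estradiol as agonist stimulus; 0% = peptide alone without receptor and 100% = receptor with peptide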
# ERa coact inh = ER-alpha (human) coactivator binding inhibition; P03372; TR-FRET ER-alpha LBD / SRC-1 peptide, estradiol-bound; inhibition, % at 25.6 µM; actives 1.7% (n = 86,000); AID 629; in the data active = inhibition above about 50%;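 note: 0% = receptor plus peptide control and 100% = peptide only without receptor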
# * = called active by the depositor; / = no result shown; + = active, no number; [ ] = remark or other dose. The list is not random: actives were taken first. Their share in the collection is about 3.4%.
SMILES,PTPN22 act,LYP inh 2,FAK blocker,ERb SRC1 inh,ERa coact pot,ERa coact inh
O=C1COc2ccc(C(=O)c3ccccc3C(=O)NCc3ccccc3)cc2N1,-2,1,-1,-1,93,-12
CCOC(=O)Cn1c2ccc(OC)cc2c2nc3ccccc3nc21,2,-3,-3,29,279*,46
COc1ccc(NC(=O)N2CCCC(c3nc(-c4ccc(C(C)C)cc4)no3)C2)cc1 (configuration not stated),-2,0,3,6,107,-7
Cc1ccc(SCC(=O)N(Cc2nc(-c3ccccc3)no2)C(C)C)cc1,-9,7,1,-5,133,-6
CCOC(=O)Cc1cc(=O)n2[nH]c(-c3ccc(C)cc3)cc2n1,14,-13,5,56*,82,73*
Cc1nc2ccc(S(=O)(=O)NCC(=O)N3CCc4ccccc43)cc2s1,1,-1,3,-4,120,0
CCOc1ccc(NC(=O)c2ccc(S(=O)(=O)N(C)C)cc2)cc1,/,/,/,-6,112,5
O=C(CCc1ccc(S(=O)(=O)N2CCOCC2)cc1)NCCCN1CCCC1=O,-1,-2,5,58*[fluorescence artefact?],94,22
Cc1ccccc1NC(=O)Cn1cnc2c1c(=O)n(C)c(=O)n2C,-5,8,4,62*,97,-9
O=C(Nc1ccccc1)c1sc2cc(C(F)(F)F)cnc2c1-c1cccs1,-11,13,-4,17,210*[fluorescence artefact?],19
COc1ccc(-c2c[n+]3c4n2CCCCC4=C(c2ccc(Br)cc2)C3)cc1,-2,1,11,/,/,/
COc1ccc(CCNC(=O)C(=O)N2CCCCC2)cc1OC,-3,3,-1,6,102,18
O=S(=O)(Nc1cccc2c1ccc1cccn12)c1cccs1,7,-3,2,13,84,5
Cc1ccc2[nH]c3c(N4CCc5ccccc5C4)ncnc3c2c1,18,-22,9,-9,102,-1
CCOc1nc(C)ccc1-c1noc(-c2ccccc2OC)n1,-3,4,0,11,107,-12
COC(=O)c1sc(NC(=O)CSc2nc3cccnc3n2C2CCCCC2)nc1C,2,-3,-7,61*[fluorescence artefact?],81,72*[fluorescence artefact?]
NC(=O)Cc1c[nH]c2cccc(O)c12,/,/,/,93*[fluorescence artefact?],54,73*[fluorescence artefact?]
O=C(c1coc2ccccc2c1=O)N1CCN(c2cccc(C(F)(F)F)c2)CC1,-6,3,9,14,94,3
CN(C)S(=O)(=O)c1ccc(C(=O)Nc2ccc(Cl)cc2)cc1,0,-3,9,64*[fluorescence artefact?],113,0
N#Cc1c(-c2ccccc2)ccnc1Oc1ccccc1,-9,11,5,/,/,/
Cc1ccc(-c2nc(S(=O)(=O)c3ccc(F)cc3)c(SCC(=O)NCC3CCCO3)o2)cc1 (configuration not stated),0,4,0,25,107,67*[fluorescence artefact?]
Cn1c(=O)c2c(nc(SCC(=O)c3cccs3)n2Cc2ccc(F)cc2)n(C)c1=O,6,-8,-93,35,+[fluorescence artefact?],9
Cc1[nH]nc2c1C(c1ccccn1)N(c1ccc(Br)cc1)C2=O (configuration not stated),3,-5,1,-3,103,77*[fluorescence artefact?]
Cn1c(=O)[nH]c(=O)c2c1nc1n2CCCN1CCc1ccccc1,8,-9,-1,62*,76,65*
CCC(C)(C)c1nnc(NC(=O)c2ccc([N+](=O)[O-])cc2)s1,2,-3,0,/,/,/
SMILES,PTPN22 act,LYP inh 2,FAK blocker,ERb SRC1 inh,ERa coact pot,ERa coact inh
O=C1C2C3C=CC(C3)C2C(=O)N1CNc1ccc(O)cc1 (configuration not stated),/,/,/,87*[fluorescence artefact?],47,61*[fluorescence artefact?]
O=C(Nc1ccc(Cl)cn1)c1ccc2ccccc2n1,-9,6,4,-10,99,3
FC(F)(F)c1nc2ccccc2nc1N/N=C/c1c(Cl)cccc1Cl,-3,7,7,/,/,/
COc1cc(C(=O)Nc2cc(C)ccn2)cc(OC)c1OC,-1,0,0,4,90,-6
O=C1NN(c2ccccc2)C(=O)/C1=C\c1cccc(OC(=O)c2cccs2)c1,6,-3,-4,9,117,37
CCCc1nc2sc3c(SCC(=O)NCc4ccco4)ncnc3c2c2c1CCC2,/,/,/,48,255*[fluorescence artefact?],44
CCOC(=O)C1=C(c2ccccc2)NC(SCC(=O)NC2CCCCC2)=C(C#N)C1c1ccco1 (configuration not stated),-6,6,0,13,364*[fluorescence artefact?],13
COc1ccc2nc(NC(=O)CSc3nc4cccnc4n3C)sc2c1,8,-12,0,28,164,23
Cc1cc2cc(C)c3nnc(SCC(=O)NCc4ccco4)n3c2cc1C,6,-7,-3,16,81,-1
COc1ccc(CC(=O)Nc2ccc(-c3cn4ccc(C)cc4n3)cc2)cc1,8,-7,4,/,/,/
N#CC1=C(N)OC2=C(C(=O)CCC2)C1CCc1ccccc1 (configuration not stated),2,0,2,8,90,100*[fluorescence artefact?]
C/C(=N/NC(=O)c1cc2ccccc2cc1O)C1C(=O)c2ccccc2C1=O,-7,7,4,65*[fluorescence artefact?],21,78*[fluorescence artefact?]
CCc1cc2c(=O)n(CC)c(SC(C)C(=O)Nc3c(C)n(C)n(-c4ccccc4)c3=O)nc2s1 (configuration not stated),4,-7,-2,55*,98,1
O=S(=O)(O)c1nc2ccccc2n1Cc1ccccc1,0,2,-8,63*,100,0
O=C(Nc1ccc2oc(-c3cccnc3)nc2c1)c1ccc(Br)o1,4,-3,18,38,206*[fluorescence artefact?],69*[fluorescence artefact?]
COc1cccc(OCCCOc2ccccc2C(C)C)c1,-1,4,1,/,/,/
O=C(CSc1ccc2nnc(-c3ccc(F)cc3)n2n1)N1CCOCC1,6,-8,4,/,/,/
CCC(=O)Nc1c(C#N)c2nc3ccccc3nc2n1C1CCCCC1,-14,14,17,34,101,65*[fluorescence artefact?]
CCN1CCN(C(=S)c2ccc(OCC(=O)N3CCOCC3)cc2)CC1,-2,4,-1,-22,94,-9
COc1cc2[nH]c(=O)n(CCC(=O)N3CCN(c4cc(Cl)ccc4C)CC3)c(=O)c2cc1OC,5,1,-1,43,40,88*[fluorescence artefact?]
c1nc(NCCN2CCOCC2)c2c3c(sc2n1)CCCCC3,-4,2,7,-7,145,-3
CC(C)CCN1CC(O)=C(c2nc(-c3ccc(Cl)cc3)cs2)C1=N,0,0,2,28,219*,24
CCOC(=O)C1CCCN(C(=S)Nc2cc(C)cc(C)c2)C1 (configuration not stated),-3,1,3,/,/,/
Cc1c(CNCc2cccs2)c(C(=O)O)c(C)n1Cc1ccccc1,29,-31,0,-6,229*[fluorescence artefact?],-3
N#Cc1sc2nc(-c3ccccc3)cc(-c3ccco3)c2c1N,7,-6,12,76*[fluorescence artefact?],14,89*[fluorescence artefact?]

# From PubChem
